# Source: ChEMBL document CHEMBL3988442, “University of Dundee, Small-Polar-MMV Screening Library” (2021)
# Among all 69,000 compounds or so, about 420 (0.61%) showed an effect of 50% or more. Many of the other results were omitted from the sample, so strong results are more common in it than they were.
# Molecular target: T1, Histidine--tRNA ligase (Leishmania infantum) (UniProt A4I591)
# T1 sequence (whole entry): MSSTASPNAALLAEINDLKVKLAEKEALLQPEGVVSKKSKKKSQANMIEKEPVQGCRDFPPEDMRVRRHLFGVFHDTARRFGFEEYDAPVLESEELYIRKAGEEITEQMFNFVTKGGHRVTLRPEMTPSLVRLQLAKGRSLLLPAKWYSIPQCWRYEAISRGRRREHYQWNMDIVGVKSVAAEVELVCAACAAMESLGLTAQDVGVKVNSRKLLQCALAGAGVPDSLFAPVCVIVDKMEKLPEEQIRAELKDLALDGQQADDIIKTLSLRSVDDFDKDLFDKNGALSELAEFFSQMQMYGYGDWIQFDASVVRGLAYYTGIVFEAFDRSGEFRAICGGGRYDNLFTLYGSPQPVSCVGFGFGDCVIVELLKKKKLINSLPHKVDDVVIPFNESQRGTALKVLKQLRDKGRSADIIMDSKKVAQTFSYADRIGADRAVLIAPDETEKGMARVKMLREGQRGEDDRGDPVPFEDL
# Assay: Leishmania infantum Histidine tRNA synthetase (LdHisRS)
# Format: functional
# Design: scale not given: in the data most compounds retested in dose-response had high values
# Conditions: 30 µM
row,Compound,Percent Effect [%]
1,O=S(=O)(c1cccs1)N1CC[C@H]2[C@H]1CCN2CC1CC1,3.88
2,CCOc1ccc(Cl)cc1CNCCCn1ccnc1,9.71
3,CC(C)N1C[C@@H]2OCC(=O)N(Cc3ccccc3)[C@@H]2C1,8.11
4,CC(O)CNC(=O)NCc1ccc(N2CCNC(=O)C2)cc1 (centres undefined),49.3
5,c1cncc(N2CCC3(CCCN(c4ccncc4)C3)CC2)c1,15.3
6,COc1ccc(-n2c(CO)nc3ccccc32)cc1CO,34.3
7,Cc1ccc(C(=O)N2C[C@@H]3COC[C@]3(COc3cccnc3)C2)cn1,7.52
8,O=C(NCc1cccs1)[C@]12COC[C@H]1CN(c1ncccn1)C2,5.26
9,CCCN1C[C@H]2CC[C@@H]1CN(Cc1cccc(-n3cccn3)c1)C2,14.2
10,CN(Cc1ccsc1)C(=O)Nc1ccc(S(C)(=O)=O)cc1,11.9
11,CCOc1ccc(-c2c(C#N)c(N)nc3c2COCC3)cn1,21.7
12,O=C1O[C@@H]2CN(Cc3cc4ccccc4s3)C[C@@H]2N1Cc1ccccn1,2.67
13,CN1CCCCC12CCN(c1nncs1)CC2,6.2
14,Fc1ccc(OCc2noc(CN3CCc4cncnc4C3)n2)cc1,61.6
15,Cc1[nH]nc(CCC(=O)N2C[C@H]3CC[C@@H]2CN(C(=O)N(C)C)C3)c1C,13.9
16,Cc1ccc(OCCC(=O)NC2CC(=O)N(C)C2)cc1C (centres undefined),12.7
17,O=C1CC(c2ccc(C(=O)O)cc2)c2ncn(-c3ccccc3)c2N1 (centres undefined),52.4

row,Compound,Percent Effect [%]
1,COc1ccccc1C1(CNCc2cccc(O)c2)CCOCC1,109
2,CCOc1cccc(C(=O)N2C[C@H]3CC[C@@H]2CN(C(=O)C2CCC2)C3)c1,4
3,COc1ccc(N2Cc3nc(N)ncc3C2=O)cc1,0
4,COc1ccc(C)cc1CN1CCC(c2cc3ncccc3cn2)CC1,60.6
5,CC(C)NC(=O)[C@H]1C[C@@H]2[C@@H](C1)OCCN2Cc1ccco1,5.56
6,Cc1ccnc(N2C[C@@H]3CC[C@H](C2)N(CC2CCC2)C3=O)n1,34.4
7,COc1ncc(NS(=O)(=O)c2ccc(F)cc2F)cn1,12.8
8,CC(C)c1nnc(N2C[C@@H]3CC[C@H](C2)N(CC2CCC2)C3)s1,19.1
9,CS(=O)(=O)N[C@H]1COC[C@@H]2CN(Cc3ccco3)C[C@@H]21,-1.39
10,NCC1Cc2cc(-c3nccc(N4CCC(O)CC4)n3)cc(Cl)c2O1 (centres undefined),60
11,CN(Cc1nccs1)c1nccc(N2CCN[C@H]3CS(=O)(=O)C[C@H]32)n1,14.5
12,O=C(Cn1ccc2sccc2c1=O)NCc1ccc(F)cc1,5.43
13,O=C1[C@H]2CN(CC3CCOCC3)C[C@H]2CN1c1ccsc1,8
14,Cc1cc2nc(SCC(=O)N3CCCC3)n(-c3ccccc3)c(=O)c2[nH]1,51.4
15,NCC1Cc2cc(-c3cnccn3)cc(Cl)c2O1 (centres undefined),11
16,Cc1nc(CO[C@H]2CN(C(=O)c3cccn3C)[C@@H]3COC[C@H]23)cs1,-6
17,CN(Cc1ccsc1)C(=O)Nc1ccc(S(=O)(=O)N(C)C)cc1,-30.3
